The values below come from PubChem BioAssay.

Where “and” joins values, the source holds several entries; their conditions need not be identical. Equal entries are not always repeated. Calls of active or inactive are those of the source.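 Rule for the calls, unless noted: active = thallium flux through the channel raised or lowered by more than 3 SD from vehicle-only wells, actives on both sides; inactive = the rest.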

Assay [1] in a line: P. berghei load reduction in hepatocytes – cell-based, HepG2, luciferase luminescence, HepG2 viability, primary screen (AID 624349; in the data active = parasite load remaining mostly below about 12%, no sharp cut-off; inactive = mostly above about 10%;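 note: 100% = mean of DMSO negative control wells on the same plate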). Conditions: P. berghei liver stage in HepG2, luciferase luminescence, concentration not given here; parasite load remaining: stronger effect = lower value; viability: measured here: HepG2 viability without parasites.
The nature of assay [2]: modulation of C. elegans fzo-1 (AID 1259413; call rule not given here;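 note: fzo-1 mutant C. elegans worms in liquid wells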). To be noted: C. elegans fzo-1 modulator screen, mean read-out; stronger effect = higher value.
Assay [3] is described as follows: viability loss with induced miR-34 in A549 – imaging, A549 dox-inducible miR-34, nuclei and caspase counts, primary screen (AID 1347080;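 active = compounds whose cell count with miR-34 switched on is under 0.7 times the count with it off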). To be noted: A549 miR-34 inducible, Hoechst nuclei count, 48 h.
Assay [4] in a line: MELAS cybrid and Rieske KO viability enhancers – cell-based, MELAS cybrids, Rieske KO mouse fibroblasts, CellTiter-Glo, primary screen (AID 1508586;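 active = mean z-score across replicates of 1.96 or higher in either the MELAS or the Rieske mutant cell line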;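 note: z relative to plate mean and SD of compound and empty wells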). To be noted: low glucose. For orientation: ATP-based viability assays read luminescence as a measure of living cells.
A short description of assay [5]: galactose survival enhancers in mitochondrial complex I cybrids – cell-based, galactose medium, ATP luminescence, primary screen (AID 1645843;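 active = z-score of at least 1.8 in each of two replicates, scored against plate mean and spread of sample wells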;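 note: positive z means more ATP and so rescue of galactose-driven cybrid death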). Conditions: complex I mutant cybrid cells, 72 h, stronger effect = higher value.
In another assay the test system is F380Y. The experiment in a line: BK channel mutant inhibitors and activators – cell-based, U2OS BacMam, thallium flux, beta subunits, selectivity assay, profiling panel (AID 1259406).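 Note: initial slope of Thallos dye fluorescence rise after thallium is added; log ratio against the mean of 0.3% DMSO vehicle wells on the same plate.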 Conditions: U2OS BacMam BK variants, at 30 µM.
For another assay, the system named is F380Y/beta1. Described as above. Conditions: U2OS BacMam BK variants, at 30 µM.
For another assay, the system named is F380Y/beta2Delta. The description is as above. Conditions: U2OS BacMam BK variants, at 30 µM.
Another assay concerns F380Y/beta4. The description is as above. Conditions: U2OS BacMam BK variants, at 30 µM.
The target of assay [6] is Calcium-activated potassium channel subunit alpha-1 (Homo sapiens) + Leucine-rich repeat-containing protein 26 (Homo sapiens) (UniProt Q12791+Q2I0M4). Described as above. To be noted: U2OS BacMam BK variants, F380Y/Slo1WT/gamma1, at 30 µM.
Another assay has as its system R275C. Described as above. Conditions: U2OS BacMam BK variants, at 30 µM.
The subject of the next assay is R275C/beta1. The assay is described as above. To be noted: U2OS BacMam BK variants, at 30 µM.
Another assay concerns R275C/beta2Delta. Described as above. To be noted: U2OS BacMam BK variants, at 30 µM.
For another assay, the system named is R275C/beta4. The assay is described as above. Conditions: U2OS BacMam BK variants, at 30 µM.
The next assay relates to R275C/Slo1WT/beta2. Described as above. Conditions: U2OS BacMam BK variants, at 30 µM.
The nature of assay [7]: signal quenchers or enhancers, Cy5 substrate/SSB – biochemical, NIH Clinical Collection, E. coli SSB, artefact control for HCV NS3 helicase inhibitor project (AID 743268; call rule not given here). Conditions: Cy5-oligo bound E. coli SSB, fluorescence interference.
The test system of assay [8] is Hepatitis C virus NS3 helicase. Description: blockers of NS3h binding to DNA – biochemical, fluorescence polarization, NIH Clinical Collection, primary screen (AID 743270; call rule not given here). To be noted: NS3 helicase binding to Cy5-dT15 DNA, stronger effect = higher value, concentration not given here.
The target in assay [9] is Single-stranded DNA-binding protein (Escherichia coli (strain K12)) (UniProt P0AGE0). The experiment in a line: SSB-ssDNA binding inhibitors – biochemical, fluorescence polarization, NIH Clinical Collection, counter-screen for HCV NS3 helicase inhibitor project (AID 743271; in the data active = inhibition above about 28%). Conditions: E. coli SSB-DNA binding, stronger effect = higher value, concentration not given here. On the technique in general: Polarisation of emitted light reports the rotation of a fluorescent probe.

A short description of assay [10]: compounds distorting NS3 helicase fluorescence signal – biochemical, NIH Clinical Collection, artefact control for HCV NS3 helicase inhibitor project (AID 743272; call rule not given here;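 note: HCV NS3 helicase with a Cy5 labelled single stranded DNA probe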). Conditions: fluorescence interference counterscreen, HCV NS3 helicase assay; stronger effect = lower value. For orientation: The purpose of a counterscreen is to sort out artefacts and off-target activity.
Where [11] appears, read: stronger effect = lower value, cell number ratio, induced over uninduced.
Where [12] appears, read: measured here: relative caspase fold change +Dox/-Dox.
[13] abbreviates: measured here: total cells with miR-34 induction, stronger effect = lower value.
The mark [14] stands for this setting: measured here: total cells without miR-34 induction.

Sequence of Calcium-activated potassium channel subunit alpha-1 (Homo sapiens) + Leucine-rich repeat-containing protein 26 (Homo sapiens) (Q2I0M4 whole entry, looked up, one chain of several): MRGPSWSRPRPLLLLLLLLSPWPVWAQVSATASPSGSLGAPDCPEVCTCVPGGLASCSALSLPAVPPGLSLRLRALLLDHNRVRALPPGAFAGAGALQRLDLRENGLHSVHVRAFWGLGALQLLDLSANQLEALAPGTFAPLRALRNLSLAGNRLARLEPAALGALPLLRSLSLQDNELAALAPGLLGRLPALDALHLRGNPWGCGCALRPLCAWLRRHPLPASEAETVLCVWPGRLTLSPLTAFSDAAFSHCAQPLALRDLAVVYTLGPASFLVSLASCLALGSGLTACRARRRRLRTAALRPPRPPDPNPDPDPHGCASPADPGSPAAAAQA

As to `CN1[C@@H]2CC[C@H]1CC(OC(=O)C(CO)c1ccccc1)C2` (stereo partly specified), the parasite load remaining in assay [1] is 41.5% (inactive) and 46.2% (inactive). Also, the viability (in general, a read-out of living cells in per cent, often relative to untreated cells) in assay [1] was 87.1% and 116%. The mean signal in assay [2] is 274 (inactive). Besides, the fold change is 0.947 (inactive) and 0.887 (inactive) and 0.871 (inactive) in [3] (setting [11]); 2.84 and 0.579 and 1.47 in assay [3] (setting [12]). For the same compound, the cell count in assay [3] (setting [13]) was 10500 and 7790 and 9390; in assay [3] (setting [14]), 11100 and 8790 and 10800. For the same compound, the z-score was -0.283 (inactive) and 0.13 (inactive) in assay [4] (MELAS cybrid survival, CellTiter-Glo 48 h, stronger effect = higher value); 0.502 and 0.307 in assay [4] (Rieske KO mouse fibroblast survival, CellTiter-Glo 72 h); 0.56 (inactive) and 0.265 (inactive) in assay [5]. Besides, the log fold change Tl+ flux is 0.0269 (inactive) in the assay on F380Y; -0.0245 (inactive) with F380Y/beta1; 0.00535 (inactive) in the assay on F380Y/beta2Delta; 0.0216 (inactive) in the assay with F380Y/beta4; 0.00679 (inactive) in assay [6]; -0.0152 (inactive) with R275C. For the same compound, the log fold change Tl+ flux in the assay on R275C/beta1 is -0.00104 (inactive); in the assay with R275C/beta2Delta it was 0.0208 (inactive); with R275C/beta4 it was -0.00928 (inactive); in the assay with R275C/Slo1WT/beta2, 0.0472 (inactive).
Regarding `CCOC(=O)[C@@H](CCc1ccccc1)N[C@@H](C)C(=O)N1CCC[C@H]1C(=O)O`, in assay [1], the parasite load remaining is 41.4% (inactive). Besides, in [1], the viability was found to be 126%. For the same compound, the figures for the fluorescence ratio in assay [7] and in [10] were 1.05 (inactive) and 1 (inactive), respectively. The results for the inhibition in assay [8] and in assay [9] were -10.4% (inactive) and -0.48% (inactive), respectively. In assay [2], the mean signal is 237 (inactive). Besides, the results for the fold change in assay [3] (setting [11]) and in assay [3] (setting [12]) were 0.958 (inactive) and 0.517, respectively. The values for the cell count in assay [3] (setting [13]) and in [3] (setting [14]) were 11000 and 11500, respectively. Further, the z-score in assay [5] is 0.835 (inactive). For the same compound, the log fold change Tl+ flux in the assay on F380Y is 0.0242 (inactive); with F380Y/beta1 it was 0.0697 (inactive); with F380Y/beta2Delta, 0.00383 (inactive); in the assay with F380Y/beta4, 0.0422 (inactive); in [6], 0.023 (inactive); with R275C, 0.0223 (inactive). The log fold change Tl+ flux is -0.00857 (inactive) in the assay with R275C/beta1, -0.00135 (inactive) in the assay on R275C/beta2Delta, -0.0226 (inactive) with R275C/beta4 and -0.0503 (inactive) in the assay with R275C/Slo1WT/beta2.
In the case of `CC(N)(Cc1ccc(O)c(O)c1)C(=O)O` (stereo unspecified), in assay [1], the parasite load remaining was 67.7% (inactive). In [1], the viability came to 87.8%. The values for the fluorescence ratio in assay [7] and in assay [10] were 0.1 (active) and 0.96 (inactive), respectively. The inhibition (commonly the relative decrease from the control value, in per cent) was -3.18% (inactive) in assay [8] and -0.48% (inactive) in assay [9]. The mean signal in assay [2] is 264 (inactive). Besides, the fold change in assay [3] (setting [11]) is 1.03 (inactive) and 1.02 (inactive); in assay [3] (setting [12]) it was 0.522 and 3.64. For the same compound, the cell count in [3] (setting [13]) was 9990 and 9950; in [3] (setting [14]), 9680 and 9750. In addition, in assay [5], the z-score is -1.27 (inactive) and -1.07 (inactive). Further, the log fold change Tl+ flux in the assay with F380Y was -0.0268 (inactive); in the assay with F380Y/beta1, -0.0706 (inactive); in the assay with F380Y/beta2Delta it was -0.0381 (inactive); in the assay with F380Y/beta4, -0.00847 (inactive); in assay [6], -0.0181 (inactive); in the assay with R275C, -0.0316 (inactive). Besides, the log fold change Tl+ flux is -0.0727 (inactive) in the assay with R275C/beta1, -0.00349 (inactive) in the assay on R275C/beta2Delta, -0.0805 (inactive) with R275C/beta4 and -0.125 (active) in the assay on R275C/Slo1WT/beta2.
In the case of `CC1c2cccc(O)c2C(O)=C2C(=O)C3(O)C(O)=C(C(N)=O)C(=O)C(N(C)C)C3C(O)C21` (stereo unspecified), in assay [1], the parasite load remaining was 45.4% (inactive). The viability in [1] was 132%. Moreover, the values for the fluorescence ratio in assay [7] and in assay [10] were 1.05 (inactive) and 1 (inactive), respectively. In addition, the inhibition was -13.2% (inactive) in assay [8] and -2.76% (inactive) in assay [9]. In addition, in assay [2], the mean signal is 241 (inactive). Also, the fold change is 1.04 (inactive) in assay [3] (setting [11]) and 1.1 in [3] (setting [12]). Also, the cell count in [3] (setting [13]) turned out to be 2090; in assay [3] (setting [14]), 2010. For the same compound, in assay [5], the z-score was -1.48 (inactive). Moreover, the log fold change Tl+ flux in the assay on F380Y was 0.0135 (inactive); in the assay on F380Y/beta1 it was -0.12 (active); with F380Y/beta2Delta, -0.0466 (inactive); in the assay with F380Y/beta4, -0.028 (inactive); in assay [6] it was -0.0167 (inactive); in the assay on R275C, -0.0534 (inactive). Besides, the log fold change Tl+ flux in the assay with R275C/beta1 is -0.0443 (inactive); with R275C/beta2Delta, -0.0148 (inactive); with R275C/beta4, -0.108 (inactive); in the assay on R275C/Slo1WT/beta2, -0.0846 (inactive).
